# Reference: PubChem BioAssay
# Inconclusive results are not listed. The source made the active and inactive calls. Rule as the data show it, unless noted: active = inhibition above about 80%; inactive = the rest.
# Assays:
# [1] = growth inhibition of DIPG glioma cells, dose response, cell-based, JHH-DIPG-1, MIPE4.0, CellTiter-Glo, qHTS (AID 1347062; cut-off not given, nearly all actives have AC50 up to about 27 µM); settings: JHH-DIPG-1 viability, CellTiter-Glo ATP luminescence
# [2] = growth inhibition of DIPG glioma cells, dose response, cell-based, SU-DIPG-IV, MIPE4.0, CellTiter-Glo, qHTS (AID 1347063; cut-off not given, nearly all actives have AC50 up to about 30 µM;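 also: compound exposure lasted 48 hours before the viability readout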); settings: SU-DIPG-IV viability, CellTiter-Glo ATP luminescence
# [3] = SU-DIPG-VI glioma cell viability, MIPE4.0 library, CellTiter-Glo luminescence, qHTS (AID 1347066; cut-off not given, nearly all actives have AC50 up to about 30 µM;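 also: cells exposed to compound for 48 hours before readout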); settings: CellTiter-Glo ATP luminescence
# [4] = LFS_MB_P medulloblastoma growth inhibition, cell-based, chromothripsis tumors, cisplatin or BGB combos (AID 1671449); settings: LFS_MB_P medulloblastoma cells;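 also: cells exposed for 96 hours; 0% = vehicle DMSO and 100% = killing by high DMSO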
# [5] = HDN33 neuroblastoma growth inhibition, cell-based, chromothripsis tumors, cisplatin or BGB combos (AID 1671450); settings: HDN33 neuroblastoma cells, stronger effect = higher value;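 also: cells exposed to compound for four days; 0% = vehicle DMSO and 100% = cell killing by high DMSO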
# [6] = ICB984 medulloblastoma cell growth inhibition, synergistic combos for chromothripsis tumors, cisplatin or BGB combos (AID 1671451; call rule not given here;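 also: cells exposed for 96 hours before readout; 0% = vehicle DMSO and 100% = killing by high DMSO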); settings: ICB984 medulloblastoma cells, drug combinations, stronger effect = higher value
# [7] = HTB85 osteosarcoma cell growth inhibition, synergistic combos for chromothripsis tumors, BGB or cisplatin IC20 combos (AID 1671453); settings: HTB85 osteosarcoma cells, drug combinations, stronger effect = higher value;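 also: cells exposed for 96 hours before readout; 0% = vehicle DMSO and 100% = high DMSO killing control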
# [8] = MDA-MB-436 breast carcinoma cell growth inhibition, synergistic combos for chromothripsis tumors, BGB or cisplatin combos (AID 1671458; call rule not given here;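 also: cells exposed for 96 hours; 0% = vehicle DMSO and 100% = killing by high DMSO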); settings: MDA-MB-436 breast carcinoma growth inhibition, drug combinations, stronger effect = higher value
# [9] = growth inhibition of BT084 medulloblastoma cells, cell-based, ICGC_MB145, cisplatin and BGB IC40 combos (AID 1671461); settings: drug combinations, stronger effect = higher value;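 also: cells exposed to drugs for 96 hours; 0% = vehicle DMSO and 100% = high DMSO full killing control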
# [10] = growth inhibition of RCMB18 medulloblastoma cells, cell-based, cisplatin and BGB IC40 combos (AID 1671462); settings: stronger effect = higher value;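 also: cells exposed to compound for four days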
# [11] = growth inhibition of CRL1545 osteosarcoma cells, cell-based, cisplatin and BGB IC20 combos (AID 1671464); settings: stronger effect = higher value;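 also: cells exposed to compound for 96 hours before readout; 0% = vehicle DMSO and 100% = high DMSO killing control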
# [12] = growth inhibition of DIPG glioma cells, dose response, cell-based, SU-DIPG-XIII, MIPE5.0, CellTiter-Glo, qHTS (AID 1347064; cut-off not given, nearly all actives have AC50 up to about 23 µM); settings: SU-DIPG-XIII viability, CellTiter-Glo ATP luminescence
# [13] = SU-DIPG-XXV glioma cell viability, MIPE5.0 library, qHTS (AID 1347068; cut-off not given, nearly all actives have IC50 up to about 30 µM)
# [14] = measured here: with BGB IC20 combination, at 0.5 µM
# [15] = measured here: with cisplatin IC20 combination, at 0.5 µM
compound,measurement,setting,value
Cc1cn([C@@H]2O[C@H](CO)[C@@H](O)[C@@H]2F)c(=O)[nH]c1=O,outcome,[1],inactive
same,outcome,[2],inactive
same,outcome,[3],inactive
same,inhibition,"[4]; at 0.5 µM, stronger effect = higher value",-22.2% (inactive)
same,inhibition,"[4]; measured here: combination with BGB IC20, at 0.005 µM",-21.4%
same,inhibition,"[4]; measured here: combination with BGB IC40, at 0.005 µM",24.6%
same,inhibition,"[4]; measured here: combination with BGB IC40, at 0.05 µM",-36.4%
same,inhibition,"[4]; measured here: combination with cisplatin, at 0.5 µM, stronger effect = higher value",-29.1%
same,inhibition,"[4]; measured here: combination with cisplatin, at 5 µM, stronger effect = higher value",-25.8%
same,inhibition,"[5]; BGB combo, at 5 µM",-42.9%
same,inhibition,[5]; at 0.5 µM,15.9% (inactive)
same,inhibition,"[5]; cisplatin combo, at 5 µM",-14%
same,inhibition,[5]; [14],25%
same,inhibition,[5]; [15],22.2%
same,inhibition,"[5]; single agent, at 5 µM",-22.6%
same,inhibition,"[6]; BGB IC20 combo, at 0.005 µM",-11.3%
same,inhibition,"[6]; BGB IC40 combo, at 0.005 µM",-20.8%
same,inhibition,"[6]; BGB IC40 combo, at 0.05 µM",-28.4%
same,inhibition,[6]; at 0.5 µM,-27.1% (inactive)
same,inhibition,"[6]; cisplatin combo, at 0.05 µM",-35%
same,inhibition,"[6]; cisplatin combo, at 0.5 µM",-33.8%
same,inhibition,"[6]; cisplatin combo, at 5 µM",-27.5%
same,inhibition,"[6]; measured here: 5 uM single agent, at 5 µM",-20.1%
same,inhibition,[7]; at 0.5 µM,7.88% (inactive)
same,inhibition,"[7]; measured here: with BGB IC20, at 0.5 µM",40.2%
same,inhibition,"[7]; measured here: with BGB IC20, at 5 µM",-1.08%
same,inhibition,"[7]; measured here: with cisplatin IC20, at 0.5 µM",-7.9%
same,inhibition,"[7]; measured here: with cisplatin IC20, at 5 µM",-2.9%
same,inhibition,"[7]; single agent, at 5 µM",6.67%
same,inhibition,[8]; at 0.5 µM,-24.5% (inactive)
same,inhibition,"[8]; measured here: BGB combination, at 0.5 µM",-21.7%
same,inhibition,"[8]; measured here: BGB combination, at 5 µM",-19.5%
same,inhibition,"[8]; measured here: cisplatin combination, at 0.5 µM",-37.4%
same,inhibition,"[8]; measured here: cisplatin combination, at 5 µM",-37%
same,inhibition,[9]; at 0.5 µM,-12.8% (inactive)
same,inhibition,"[9]; cisplatin combination, at 0.5 µM",3.7%
same,inhibition,"[9]; cisplatin combination, at 5 µM",-127%
same,inhibition,"[9]; measured here: BGB IC40 combination 0.05 uM, at 0.05 µM",-18.9%
same,inhibition,"[9]; single agent, at 5 µM",-21.7%
same,inhibition,[10]; at 0.5 µM,-23.1% (inactive)
same,inhibition,"[10]; cisplatin combo, at 5 µM",-15.5%
same,inhibition,"[10]; measured here: BGB IC40 combination, at 0.05 µM",-13.9%
same,inhibition,"[10]; measured here: combination with cisplatin, at 0.5 µM",-19%
same,inhibition,"[10]; single agent, at 5 µM",-12.7%
same,inhibition,[11]; at 0.5 µM,12.7% (inactive)
same,inhibition,[11]; [14],6.33%
same,inhibition,[11]; [15],14.6%
same,inhibition,"[11]; single agent, at 0.05 µM",-20.4%
same,inhibition,"[11]; single agent, at 5 µM",5.83%
Fc1ccc(CNc2ncnc3ccc(F)cc23)cc1,outcome,[1],inactive
same,outcome,[12],inactive
same,outcome,[13],inactive
